Compounds with a hit are over-represented: about 5.7% of the library has one in this group of screens.
BAZ2B block: qHTS Assay for Inhibitors of BAZ2B; AID 504333, 2011; Bromodomain adjacent to zinc finger domain protein 2B (Homo sapiens), Q9UIF8; AlphaScreen BAZ2B-H3K14Ac peptide displacement; Potency, µM (titrated, usually from 114 µM), actives largely listed as inhibitors; actives 4.4% (n = 360,000); further: nearly all actives have a fitted effect of over 60% in size
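Compounds, titrated to a top concentration of 110 uM, were incubated 30 min at room temperature with preformed BAZ2B/acetyl-K14 H3 peptide complex (50 nM each). Proximity signal was measured by AlphaScreen after 20 min with beads.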
HP1b chromo inh: HTS for Inhibitors of HP1-beta Chromodomain Interactions with Methylated Histone Tails; AID 540317, 2011; Potency, µM (highest dose often 114 µM), hits mostly inhibitors; Chromobox protein homolog 1 (Homo sapiens), P83916; AlphaScreen HP1-beta / biotin-H3K9me3 peptide binding; actives 0.56% (n = 390,000); further: nearly all actives have a fitted effect of over 70% in size
Target sequence (P83916 whole entry, looked up): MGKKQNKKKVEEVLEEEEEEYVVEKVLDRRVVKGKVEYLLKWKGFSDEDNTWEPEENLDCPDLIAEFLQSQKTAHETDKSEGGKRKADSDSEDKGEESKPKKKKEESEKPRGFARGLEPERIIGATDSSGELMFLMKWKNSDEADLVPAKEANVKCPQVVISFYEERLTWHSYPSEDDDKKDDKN
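HP1-beta protein (50 nM final) preincubated 30 min at room temperature with biotinylated H3(1-18)K9me3 peptide (50 nM) in PBS pH 7.4, 0.01% Tween-20, then compound added for 30 min. AlphaScreen streptavidin donor/nickel chelate acceptor beads (10 ug/mL final), 30 min dark, luminescence read.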
PI5P4K alpha inh: qHTS for Inhibitors of phosphatidylinositol 5-phosphate 4-kinase (PI5P4K); AID 652105, 2013; PI5P4Kalpha enzyme, ADP-Glo luminescence, 60 min; hits give low values; Phosphatidylinositol 5-phosphate 4-kinase type-2 alpha (Homo sapiens), P48426; actives 1.2% (n = 330,000); max response, %; active means max response of -50% or lower; inconclusive means between -30% and -50%; inactive means -30% or higher; further: value at the top dose of about 77 µM
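Controls without substrate or without enzyme flank wells where PI5P4Kalpha converts substrate using 5 microM ATP (final). Incubation lasts 60 minutes at room temperature; ADP formed is read by ADP-Glo luminescence.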
L3MBTL1 block: qHTS Assay for the Inhibitors of L3MBTL1; Lethal(3)malignant brain tumor-like protein 1 (Homo sapiens), Q9Y468; Potency, µM (titrated, usually from 57.1 µM), most hits filed as inhibitors; AlphaScreen L3MBTL1–H3K9me1 peptide binding; actives 0.66% (n = 230,000); further: nearly all actives have a fitted effect of over 60% in size
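Read-out is AlphaScreen signal from streptavidin donor and nickel chelate acceptor beads (10 ug/mL final each) bridging L3MBTL1 (50 nM) and biotinylated K9-monomethylated H3(1-15) peptide (75 nM), after 30 min compound exposure at room temperature.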
JMJD2E inh: qHTS Assay for Inhibitors of Human Jumonji Domain Containing 2E (JMJD2E); Lysine-specific demethylase 4E (Homo sapiens), B2RXH2; actives 1.6% (n = 230,000); Potency, µM (series often up to 57.1 µM), actives largely listed as inhibitors; JMJD2E catalytic domain, FDH-coupled NADH fluorescence (FDH is formaldehyde dehydrogenase); AID 2147, 2009; active means well fitted inhibition curve with a large enough effect, not every such curve was filed as active; inconclusive means small, poorly fitted or top-dose-only effect, or another doubt; inactive means no such curve, though single readings can be large or run the other way; further: nearly all actives have a fitted effect of over 50% in size
Target sequence (B2RXH2 1-337 limits assumed): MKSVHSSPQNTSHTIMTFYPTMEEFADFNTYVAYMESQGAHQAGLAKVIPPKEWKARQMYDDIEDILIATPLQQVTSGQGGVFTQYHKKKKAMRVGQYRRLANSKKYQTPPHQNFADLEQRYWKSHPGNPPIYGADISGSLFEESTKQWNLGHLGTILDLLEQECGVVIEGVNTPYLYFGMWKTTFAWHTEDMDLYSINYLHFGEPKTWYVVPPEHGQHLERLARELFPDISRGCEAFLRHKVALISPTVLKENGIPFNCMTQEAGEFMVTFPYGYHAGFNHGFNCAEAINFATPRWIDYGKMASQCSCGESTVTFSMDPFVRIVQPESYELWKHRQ
JMJD2A Tudor inh: qHTS Assay for Inhibitors of JMJD2A-Tudor Domain; AlphaScreen JMJD2A-Tudor / H3K4me3 peptide binding; Potency, µM (titrated, usually from 114 µM), actives largely listed as inhibitors; actives 4.4% (n = 390,000); AID 504339, 2011; further: nearly all actives have a fitted effect of over 50% in size
Large screens that a line does not name were inactive; ! = repeats disagree. Unless noted, the call rests on the fitted dose curve; in most records, active means well fitted inhibition curve with a large enough effect; inconclusive means small, poorly fitted or top-dose-only effect; inactive means no such curve, though single readings can be large or run the other way.

O=C(O)c1cccc2c1C(=O)c1ccc(-c3ccc(F)cc3OCc3ccccc3)cc1S2(=O)=O	BAZ2B block 79µM, L3MBTL1 block inconclusive, JMJD2A Tudor inh inconclusive (no result: JMJD2E inh)
CCCCOC(=O)Nc1ccc(S(=O)(=O)Nc2ncccn2)cc1	none
CCOc1ccc(Nc2nc(-c3cccc(Cl)c3)c3c(n2)-c2ccccc2OC3)cc1	JMJD2A Tudor inh inconclusive (no result: PI5P4K alpha inh, L3MBTL1 block, JMJD2E inh)
Oc1ccc(/C=N/Nc2ccc(C(F)(F)F)cn2)c(O)c1	BAZ2B block 28µM (no result: HP1b chromo inh, PI5P4K alpha inh, L3MBTL1 block, JMJD2E inh, JMJD2A Tudor inh)
CC(=O)Nc1nc2ccccc2n1CCOc1ccccc1	JMJD2E inh inconclusive
C/C(=N\NC(=O)c1ccccc1)C1C2C=CC(C2)C1(C)C (configuration not stated)	none (no result: L3MBTL1 block, JMJD2E inh)
C=CCn1c(SCc2ccccc2F)nc2cc(C(=O)O)ccc2c1=O	BAZ2B block inconclusive, PI5P4K alpha inh -74 (no result: L3MBTL1 block, JMJD2E inh)
CC(=O)c1cccc(NC(=O)C2CCN(S(=O)(=O)c3ccc4c(c3)CCCN4C(C)=O)CC2)c1	none (no result: PI5P4K alpha inh, L3MBTL1 block, JMJD2E inh)
O=C1NC(=S)SC1=Cc1cc(Br)ccc1O	HP1b chromo inh inconclusive, PI5P4K alpha inh -76.7, JMJD2A Tudor inh 20µM (no result: BAZ2B block, L3MBTL1 block, JMJD2E inh)
Cc1ccc(C)c(-n2c(SCC(N)=O)nnc2-c2ccccn2)c1	BAZ2B block 17.8µM, L3MBTL1 block inconclusive, JMJD2A Tudor inh 79.4µM
C/C(=N\NC(=O)C1CC1)c1cccs1	none
O=C1NC(C(=O)O)=CC(c2ccc([N+](=O)[O-])cc2)N1 (configuration not stated)	BAZ2B block inconclusive, JMJD2A Tudor inh 18µM
COc1ccc(CNC(=O)c2ccc(CS(=O)Cc3ccccc3Cl)o2)cc1 (configuration not stated)	none (no result: PI5P4K alpha inh, L3MBTL1 block, JMJD2E inh)
O=[N+]([O-])c1ccc2[nH]c(=S)[nH]c2c1	none (no result: BAZ2B block, L3MBTL1 block, JMJD2E inh)
Cc1nc(N)sc1-c1csc(Nc2ccc(S(N)(=O)=O)cc2)n1	BAZ2B block 50µM, PI5P4K alpha inh inconclusive, JMJD2A Tudor inh inconclusive (no result: JMJD2E inh)
Cc1cccc(Cn2c(C)c(CNC3CCCCCC3)c(C(=O)O)c2C)c1	none (no result: PI5P4K alpha inh, L3MBTL1 block, JMJD2E inh)
CCCN(CCC)CCNC(=O)C1CCCN(S(=O)(=O)c2cccc3nsnc23)C1 (configuration not stated)	none (no result: BAZ2B block, PI5P4K alpha inh, L3MBTL1 block, JMJD2E inh)
Cc1ccc(Nc2nc(CSc3nnc(-c4ccccc4C)n3C)cs2)cc1	BAZ2B block inconclusive, JMJD2A Tudor inh 79µM
CCOC(=O)c1cc(-c2ccc(OC)cc2)n(CCC(=O)NC2CCN(Cc3ccccc3)CC2)c1C	BAZ2B block 40µM, JMJD2A Tudor inh inconclusive
Cc1ccc2occ(CC(=O)N3CCN(c4cccc(Cl)c4)CC3)c2c1	none (no result: PI5P4K alpha inh, L3MBTL1 block, JMJD2E inh)
O=C(O)Cc1nc2nc3c(c(=O)n2[nH]1)CCCC3	JMJD2A Tudor inh 10µM (no result: PI5P4K alpha inh)
CCCCN=Cc1sc2ccc(OCC)cc2c1O	BAZ2B block 79µM, HP1b chromo inh inconclusive, JMJD2E inh inconclusive, JMJD2A Tudor inh 28µM (no result: L3MBTL1 block)
COc1ccc(NC(=O)c2cnc(SCC(=O)Nc3nc4ccc(C)cc4s3)n(C)c2=O)cc1	none (no result: PI5P4K alpha inh, L3MBTL1 block, JMJD2E inh)
N#CCCN1CCN(C(=S)c2ccc(-c3ccc(Cl)cc3)o2)CC1	BAZ2B block 40µM, HP1b chromo inh inconclusive, JMJD2E inh 13µM, JMJD2A Tudor inh 45µM (no result: L3MBTL1 block)
Nc1ccc(Cn2ccc3c4c(N)nc(N)nc4ccc32)cc1	HP1b chromo inh 79µM, PI5P4K alpha inh inconclusive, JMJD2A Tudor inh 45µM (no result: BAZ2B block, L3MBTL1 block, JMJD2E inh)

Screens: PubChem BioAssay, National Center for Advancing Translational Sciences (NCATS)
